High-throughput results from PubChem BioAssay.
Arbovirus anti – antivirals against arbovirus infection, primary screen, cell-based, full library, 10K replicate subset | AID 1251, 2008 | 200,000 tested, 0.37% active | arbovirus infection cell-based antiviral screen | inhibition, % at 10 µM; in the data active means inhibition above about 30%
WT yeast gro inh – growth inhibition of WT strain, primary screen, mitochondrial fusion inhibitor project, WT and mutant strains, chemical genetic. mitochondrial fusion phenotypic screen. AID 1362, 2008. inhibition, % at 10 µM. 190,000 tested, 2.1% active; in the data active means inhibition above about 58%; tested in S. cerevisiae
L major viab – Leishmania major promastigote growth inhibition, primary screen | Leishmania major promastigotes, resazurin fluorescence viability | inhibition, % at 10 µM | 200,000 tested, 9% active; in the data active means inhibition above about 50%;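 further: promastigotes grown with compound for 44 hours at 28 °C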
CHOP inhibitor – inhibitors of CHOP promoter induction, primary screen, cell-based, unfolded protein response, luciferase reporter; CHO-K1 CHOP-promoter luciferase, tunicamycin-induced, 15-18 h; inhibition, % at 10 µM; 220,000 tested, 3.8% active; AID 2732, 2010;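 active means compounds that reduced the stress-induced luciferase reporter signal by more than about 70% of percent inhibition, limit read from the data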
Large screens that a line does not name were inactive. Only some compounds are listed: those with a hit (about 12% of all), similar ones and a draw of the others.

CN(C)CC#CCOC(c1ccccc1)c1ccccc1	L major viab 99
Cc1ccc2nc(-c3ccncc3)c(NC3CCCCC3)n2c1	L major viab 65
C=CCc1ccccc1OCC(O)CNC(=O)c1ccccc1C(=O)O (stereo not given)	none (no result: Arbovirus anti, WT yeast gro inh, L major viab)
CCN=c1scc(C)n1/N=C/c1cc(Br)c(O)c(OC)c1	none
O=C(NC(=S)NCCN1CCOCC1)c1ccc(F)cc1	none
O=C1C2C3C=CC(C3=C(c3ccccc3)c3ccccc3)C2C(=O)N1CCO (stereo not given)	L major viab 98
CCCCCCCCCCCC(=O)c1c(O)cccc1O	WT yeast gro inh 95
CCCNC(=S)Nc1ccccc1	none (no result: Arbovirus anti, WT yeast gro inh, L major viab)
CN1CCN(CCCNC(=O)c2ccc(/C=C3/Sc4ccccc4N(Cc4cccc(Cl)c4)C3=O)cc2)CC1	WT yeast gro inh 97, L major viab 100
CN(C)S(=O)(=O)c1ccc(-c2ccccc2)cc1	none
CCOC(=O)N1CCC(N2Cc3cccc(C(=O)N4CCN(c5cccc(C)c5C)CC4)c3C2=O)CC1	L major viab 62
COc1ccc(CNC(=O)C2CCCN2S(=O)(=O)c2ccc(F)cc2)cc1 (stereo not given)	none
CC(C)(C)C1CCC(=NNc2ccc(S(N)(=O)=O)cc2[N+](=O)[O-])CC1 (stereo not given)	L major viab 85, CHOP inhibitor 83
Nc1ccc2oc(-c3cccc4ccccc34)nc2c1	CHOP inhibitor 81
OC(COC1CCCCC1)CN1CCN(c2ccccc2)CC1 (stereo not given)	none
CC(C)NC(NC(=O)/C=C/c1ccccc1)C(Cl)(Cl)Cl (stereo not given)	none
COc1ccc(C(CCN2CCCC(C)C2)c2c(OC)cc(OC)c3c(C)cc(=O)oc23)cc1 (stereo not given)	none (no result: Arbovirus anti, WT yeast gro inh, L major viab)
Cc1ccc(C(=O)O/N=C(\N)c2ccc(Br)cc2)cc1	CHOP inhibitor 72
COc1ccc(NC(=S)N2CCN(C(c3ccccc3)c3ccccc3)CC2)cc1OC	none
CC(/C=N/Nc1ccc2nncn2n1)=C\c1ccccc1	none (no result: Arbovirus anti, WT yeast gro inh, L major viab)
Cc1cc(O)c(/C=N/Nc2ccc(Cl)cc2)c(=O)o1	L major viab 98
Cc1cc(Cl)ccc1OCC(=O)N1CCCCC1	none
CC1=C(C(=O)OCc2ccccc2)C(c2cccnc2)n2ncnc2N1 (stereo not given)	none
COc1cccc(NC(=O)CCN2C(=O)c3ccc([N+](=O)[O-])cc3C2=O)c1	none
Cc1occc1C(=O)N1CCN(c2ccc(Cl)c(Cl)c2)CC1	CHOP inhibitor 75
CNC(=O)CCCCC(=O)N/N=C/c1ccc(Cl)cc1Cl	none (no result: Arbovirus anti, WT yeast gro inh, L major viab)
CC(C)c1ccc(NC(=O)c2sccc2-n2cccc2)cc1	WT yeast gro inh 67.2
O=C(CNc1ccc2ccccc2c1)N/N=C/c1ccc(C(=O)O)cc1	none
Cc1ccc(C)c(N=Nc2ccc(O)c3ncccc23)c1	L major viab 100, CHOP inhibitor 103
Oc1c(N=NC(=S)Nc2ccccc2F)c2ccccc2n1Cc1ccccc1F	L major viab 96
CCN(CC)CCNC(=O)C(=O)NCC1OCCN1S(=O)(=O)c1ccc2c(c1)OCCO2 (stereo not given)	none
CN(CCOc1cccc(C(F)(F)F)c1)Cc1ccccc1	none
COc1ccc(-c2nnc(SCC(=O)Nc3nc4ccccc4s3)n2C)cc1	CHOP inhibitor 93
CC(C)CN(CCNC(=O)CC1Oc2ccccc2NC1=O)CC(C)C (stereo not given)	CHOP inhibitor 72
Cc1cccc(-n2cc(-c3ccccc3)c3c(NN4CCOCC4)ncnc32)c1	L major viab 62.7
Cc1cccc(CN2C(=O)N/C(=C/c3cc(C)n(-c4cc(C)ccn4)c3C)C2=O)c1	none
CCOC(=O)C(CSCC(=O)c1ccc(Cl)cc1)NC(=O)OC(C)(C)C (stereo not given)	none
CCN1C(=Nc2ccc(Cl)cc2)SC/C1=C\C(=O)OC	CHOP inhibitor 82
Cn1c(SCC(=O)NC(C)(C)C)nnc1-c1cnccn1	none
O=C(N/N=C/C(Br)=C\c1ccccc1)c1n[nH]c2c1CCC2	L major viab 54 (no result: CHOP inhibitor)
Oc1ccccc1CNCCCNCc1ccccc1O	Arbovirus anti 44
COC(=O)c1ccc(CN2CCN(CC=C(C)C)C(CCO)C2)cc1 (stereo not given)	L major viab 73
COc1ccc(NC(=O)Cn2c(-c3ccccc3)cn(-c3ccc(C)cc3)c2=O)cc1	CHOP inhibitor 72.1
CCCCN(C)CCCNC(=O)c1ccc(N2CCCC2=O)cc1	L major viab 51.3
O=C(CCC1CCCC1)N1CCC(N2CCCCCC2)CC1	L major viab 91.0
CC(=O)Oc1ccc(-c2csc(Nc3ccc(S(N)(=O)=O)cc3)n2)cc1	L major viab 55
C#CCCOC(=O)Nc1ccccc1	none (no result: Arbovirus anti, WT yeast gro inh, L major viab)
CCSc1nnc(NC(=O)C2CCN(S(=O)(=O)c3ccccc3C(F)(F)F)CC2)s1	L major viab 55.1
Cc1ccc(-n2nnc(-c3nccs3)n2)cc1	CHOP inhibitor 77.5
CC1CCN(C(=O)C2CCN(CCCc3ccccc3)CC2)CC1	L major viab 53
CC(C(=O)Nc1ccccc1Sc1ccccc1)N(c1ccccc1)S(C)(=O)=O (stereo not given)	L major viab 99.3
O=S(=O)(Nc1ccc2c(c1)nc1n2CCN(Cc2ccccc2)C1)c1ccc(F)cc1	L major viab 100
O=C(NCc1ccccc1)C1CCCN(S(=O)(=O)c2cccnc2)C1 (stereo not given)	none
CC(=O)N1c2ccccc2C2(O)N=C(C)SC12 (stereo not given)	CHOP inhibitor 105
c1ccc2c(c1)OCC(c1nnc3sc(-c4ccc5c(c4)OCO5)nn13)O2 (stereo not given)	CHOP inhibitor 86
CCCC/C(C)=N/NC(=O)C(=O)NCCc1ccccc1	none
Cc1ccc(S(=O)(=O)N2CCOCC2)cc1NC(=O)CNC1CCCC1	none (no result: Arbovirus anti, WT yeast gro inh, L major viab)
CC(C)c1ccc(CNC(=O)C(=O)Nc2nccs2)cc1	none
CCn1nnnc1SCC(=O)Nc1nnc(C(C)C)s1	none
CCOC(=O)c1cnc(SCc2nc(N)nc(Nc3ccc(F)cc3)n2)nc1N	none
N#Cc1nc(-c2ccco2)oc1NCc1cccnc1	none
O=C(NC1CCCCC1)C(Cc1ccccc1)NS(=O)(=O)c1cccs1 (stereo not given)	none
CN1CCN(C(=S)NC(=O)c2ccc(Cl)cc2)CC1	Arbovirus anti 81.5
CCOC(=O)CC(=O)CSc1nc(C)nc2c1oc1ccccc12	WT yeast gro inh 83
Cc1cccc(C)c1OCc1nnc(NC(=O)CSc2ccc(Cl)cc2)s1	L major viab 59, CHOP inhibitor 83
Cc1cccc(CN2CCN(C(c3ccccc3)c3ccc(Cl)cc3)CC2)c1 (stereo not given)	WT yeast gro inh 65.8, L major viab 63.2
COc1ccccc1C(=O)Oc1ccc(C(C)(C)C)cc1	CHOP inhibitor 74.9 (no result: WT yeast gro inh)
Cc1ccc2c(n1)sc1c(-c3ccc(Br)cc3)c(C#N)c(N)nc12	CHOP inhibitor 82
COc1ccc(-n2ncc3c(=O)n(Cc4c(F)cccc4Cl)cnc32)cc1	none
Cc1ccc(C)c(N2CCN(C(=O)c3ccc(NS(=O)(=O)c4c(C)noc4C)cc3)CC2)c1	L major viab 92.6, CHOP inhibitor 71.8
